# Data published in PubChem BioAssay (NCATS).
# Results filed as inconclusive are left out. A call without a number means that no potency is given here. Calls of active or inactive are those of the source. Calls follow the shape of the dose curve; as a rule, active = well fitted curve in the direction sought with a large enough effect; inconclusive = small, poorly fitted or top-dose-only effect, or another doubt; inactive = no such curve, though single readings can be large; an effect the other way counts as inactive or inconclusive.
# Assay: Cell Viability - LYMP2-003 (AID 965);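 also: cells exposed to compounds for 24 h before reading; nearly all actives have a fitted effect of over 50% in size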; also: potency is read from the fitted curve at half-maximal effect
# Conditions: LYMP2-003 lymphoblastoid cell viability; series mostly up to 92.2 µM
# Method in brief: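 Human lymphoblastoid LYMP2-003 cells, 2500/well, exposed to compounds for 24 h at 37 C in complete medium. Viability read as intracellular ATP by CellTiter-Glo luminescence; AC50 from Hill-equation fits of qHTS concentration-response data.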
row,SMILES,Potency
1,O=[N+]([O-])c1cc([N+](=O)[O-])c2ccccc2c1,inactive
2,CN(C)NC(=O)CCC(=O)O,inactive
3,CCOP(=O)(NC(C)C)Oc1ccc(SC)c(C)c1 (stereo unspecified),inactive
4,O=[N+]([O-])c1c2ccccc2cc2ccccc12,inactive
5,O=[N+]([O-])c1c(Cl)c(Cl)cc(Cl)c1Cl,inactive
6,O=S(=O)(c1ccc(Cl)cc1)c1ccc(Cl)cc1,inactive
7,COc1ccc(C(c2ccc(OC)cc2)C(Cl)(Cl)Cl)cc1,inactive
8,CC(C)(O)C(=O)Nc1ccc([N+](=O)[O-])c(C(F)(F)F)c1,inactive
9,Nc1ccc(Sc2ccc(N)cc2)cc1,inactive
10,Cc1cc(O)ccc1Cl,inactive
11,CCCCCCCCc1ccc(O)cc1,inactive
12,O=C(O)C(Cl)Cl,inactive
13,Nc1ccc(Cl)cc1N,inactive
14,COC(C)(C)CCCC(C)C/C=C/C(C)=C/C(=O)OC(C)C (stereo unspecified),inactive
15,c1cc2ccc3cccc4ccc(c1)c2c34,inactive
16,Nc1ccc([N+](=O)[O-])cc1,inactive
17,CCOCCOC(C)=O,inactive
18,CC(=O)[O][Hg][c]1ccccc1,1580 nM (active)
19,CCCCC(CC)COC(=O)c1ccccc1C(=O)OCC(CC)CCCC (stereo unspecified),inactive
20,C=CC(=O)NCNC(=O)C=C,inactive
21,OCCCBr,inactive
22,C1CCC(NC2CCCCC2)CC1,inactive
23,O=C(O)COc1ccccc1,inactive
24,CN(C)[C@@H]1C(=O)C(C(N)=O)=C(O)[C@@]2(O)C(=O)C3=C(O)c4c(O)cccc4[C@@](C)(O)[C@H]3[C@H](O)[C@@H]12,inactive
25,Nc1ccc(Cl)cc1,inactive
26,CCCCOC(=O)c1ccccc1C(=O)OCc1ccccc1,inactive

# Assay: Cell Viability - LYMP2-004 (AID 966); also: nearly all actives have a fitted effect of over 65% in size; also: potency is read from the fitted curve at half-maximal effect
# Conditions: LYMP2-004 lymphoblastoid cell viability, qHTS; series mostly up to 92.2 µM
# Method in brief: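 Viable-cell number estimated from ATP luminescence (CellTiter-Glo) in 2500 human lymphoblastoid cells/well after 24 hr at 37 C with compound. AC50 fitted to the standard Hill equation.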
row,SMILES,Potency
1,O=[N+]([O-])c1cc([N+](=O)[O-])c2ccccc2c1,inactive
2,CN(C)NC(=O)CCC(=O)O,inactive
3,CCOP(=O)(NC(C)C)Oc1ccc(SC)c(C)c1 (stereo unspecified),inactive
4,O=[N+]([O-])c1c2ccccc2cc2ccccc12,inactive
5,O=[N+]([O-])c1c(Cl)c(Cl)cc(Cl)c1Cl,inactive
6,O=S(=O)(c1ccc(Cl)cc1)c1ccc(Cl)cc1,inactive
7,COc1ccc(C(c2ccc(OC)cc2)C(Cl)(Cl)Cl)cc1,inactive
8,CC(C)(O)C(=O)Nc1ccc([N+](=O)[O-])c(C(F)(F)F)c1,inactive
9,Nc1ccc(Sc2ccc(N)cc2)cc1,inactive
10,Cc1cc(O)ccc1Cl,inactive
11,CCCCCCCCc1ccc(O)cc1,inactive
12,O=C(O)C(Cl)Cl,inactive
13,COC(C)(C)CCCC(C)C/C=C/C(C)=C/C(=O)OC(C)C (stereo unspecified),inactive
14,c1cc2ccc3cccc4ccc(c1)c2c34,inactive
15,Nc1ccc([N+](=O)[O-])cc1,inactive
16,CCOCCOC(C)=O,inactive
17,CC(=O)[O][Hg][c]1ccccc1,1000 nM (active)
18,CCCCC(CC)COC(=O)c1ccccc1C(=O)OCC(CC)CCCC (stereo unspecified),inactive
19,C=CC(=O)NCNC(=O)C=C,inactive
20,OCCCBr,inactive
21,C1CCC(NC2CCCCC2)CC1,inactive
22,O=C(O)COc1ccccc1,inactive
23,CN(C)[C@@H]1C(=O)C(C(N)=O)=C(O)[C@@]2(O)C(=O)C3=C(O)c4c(O)cccc4[C@@](C)(O)[C@H]3[C@H](O)[C@@H]12,inactive
24,Nc1ccc(Cl)cc1,inactive
25,CCCCOC(=O)c1ccccc1C(=O)OCc1ccccc1,inactive

# Assay: Cell Viability - LYMP2-005 (AID 967)
# Conditions: LYMP2-005 lymphoblastoid cell viability; series mostly up to 92.2 µM
# Method in brief: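 Human lymphoblastoid LYMP2-005 cells, 2,500 per well in complete medium, rested 5 h at 37C then compound-treated 24 h at 37C. Intracellular ATP read by CellTiter-Glo luminescence after 30 min at room temperature; AC50 from Hill-equation fits of concentration-response data.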
row,SMILES,outcome
1,O=[N+]([O-])c1cc([N+](=O)[O-])c2ccccc2c1,inactive
2,CN(C)NC(=O)CCC(=O)O,inactive
3,CCOP(=O)(NC(C)C)Oc1ccc(SC)c(C)c1 (stereo unspecified),inactive
4,O=[N+]([O-])c1c2ccccc2cc2ccccc12,inactive
5,O=[N+]([O-])c1c(Cl)c(Cl)cc(Cl)c1Cl,inactive
6,O=S(=O)(c1ccc(Cl)cc1)c1ccc(Cl)cc1,inactive
7,COc1ccc(C(c2ccc(OC)cc2)C(Cl)(Cl)Cl)cc1,inactive
8,CC(C)(O)C(=O)Nc1ccc([N+](=O)[O-])c(C(F)(F)F)c1,inactive
9,Nc1ccc(Sc2ccc(N)cc2)cc1,inactive
10,Cc1cc(O)ccc1Cl,inactive
11,CCCCCCCCc1ccc(O)cc1,inactive
12,O=C(O)C(Cl)Cl,inactive
13,Nc1ccc(Cl)cc1N,inactive
14,COC(C)(C)CCCC(C)C/C=C/C(C)=C/C(=O)OC(C)C (stereo unspecified),inactive
15,c1cc2ccc3cccc4ccc(c1)c2c34,inactive
16,CCOCCOC(C)=O,inactive
17,CCCCC(CC)COC(=O)c1ccccc1C(=O)OCC(CC)CCCC (stereo unspecified),inactive
18,C=CC(=O)NCNC(=O)C=C,inactive
19,OCCCBr,inactive
20,C1CCC(NC2CCCCC2)CC1,inactive
21,O=C(O)COc1ccccc1,inactive
22,CN(C)[C@@H]1C(=O)C(C(N)=O)=C(O)[C@@]2(O)C(=O)C3=C(O)c4c(O)cccc4[C@@](C)(O)[C@H]3[C@H](O)[C@@H]12,inactive
23,Nc1ccc(Cl)cc1,inactive
24,CCCCOC(=O)c1ccccc1C(=O)OCc1ccccc1,inactive

# Assay: Cell Viability - LYMP2-009 (AID 968); also: nearly all actives have a fitted effect of over 55% in size; also: potency is read from the fitted curve at half-maximal effect
# Conditions: LYMP2-009 lymphoblastoid cell viability; series mostly up to 92.2 µM
row,SMILES,Potency
1,O=[N+]([O-])c1cc([N+](=O)[O-])c2ccccc2c1,inactive
2,CN(C)NC(=O)CCC(=O)O,inactive
3,CCOP(=O)(NC(C)C)Oc1ccc(SC)c(C)c1 (stereo unspecified),inactive
4,O=[N+]([O-])c1c2ccccc2cc2ccccc12,inactive
5,O=[N+]([O-])c1c(Cl)c(Cl)cc(Cl)c1Cl,inactive
6,O=S(=O)(c1ccc(Cl)cc1)c1ccc(Cl)cc1,inactive
7,COc1ccc(C(c2ccc(OC)cc2)C(Cl)(Cl)Cl)cc1,inactive
8,CC(C)(O)C(=O)Nc1ccc([N+](=O)[O-])c(C(F)(F)F)c1,inactive
9,Nc1ccc(Sc2ccc(N)cc2)cc1,inactive
10,Cc1cc(O)ccc1Cl,inactive
11,CCCCCCCCc1ccc(O)cc1,inactive
12,O=C(O)C(Cl)Cl,inactive
13,Nc1ccc(Cl)cc1N,inactive
14,COC(C)(C)CCCC(C)C/C=C/C(C)=C/C(=O)OC(C)C (stereo unspecified),inactive
15,c1cc2ccc3cccc4ccc(c1)c2c34,inactive
16,Nc1ccc([N+](=O)[O-])cc1,inactive
17,CCOCCOC(C)=O,inactive
18,CC(=O)[O][Hg][c]1ccccc1,501 nM (active)
19,CCCCC(CC)COC(=O)c1ccccc1C(=O)OCC(CC)CCCC (stereo unspecified),inactive
20,C=CC(=O)NCNC(=O)C=C,inactive
21,OCCCBr,inactive
22,C1CCC(NC2CCCCC2)CC1,inactive
23,O=C(O)COc1ccccc1,inactive
24,CN(C)[C@@H]1C(=O)C(C(N)=O)=C(O)[C@@]2(O)C(=O)C3=C(O)c4c(O)cccc4[C@@](C)(O)[C@H]3[C@H](O)[C@@H]12,inactive
25,Nc1ccc(Cl)cc1,inactive
26,CCCCOC(=O)c1ccccc1C(=O)OCc1ccccc1,inactive
